# Source: PubChem BioAssay AID1259420 (Broad Institute, 2018)
# Where “and” joins values, the source holds several entries; their conditions need not be identical. Equal values may be shown once. Among all 1,000 compounds or so, about 250 (25%) were called active. About 31% were inconclusive and are not listed. The list is a sample of the results. Potency and affinity values are given separately. Unmarked numbers belong to inactive results. How the calls were made is not given here. Numbered stars: 1 amine (or outer) side, 2 acyl side, 3 side chain; on linkers, the order of the positions; unused ones are H or OH. Bridge positions count the residues as written; N and C are the ends. Square brackets hold non-standard residues; d marks the D form. Side chains are listed from the residue outwards. Peptide text beside a SMILES is read from it. * marks the point of attachment. ξ: configuration not given here. Ethylenediamine = C(CN[*:2])N[*:1]; Heptanoyl(6-Me) = CC(C)CCCCC(=O)*; Hyp = O=C(O)[C@@H]1C[C@@H](O)CN1; Phg = N[C@H](C(=O)O)c1ccccc1; CO = O=C([*:1])[*:2]; ξDab = NCCC(N)C(=O)O; ξT = CC(O)C(N)C(=O)O; Bn = c1ccc(C*)cc1
# Assay: T. gondii intracellular growth, IFN-gamma absent, dose response, cell-based (AID 1259420);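 further: host cells were HeLa; final incubation lasted 72 hours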
# Details: Toxoplasma gondii growth in host cells, no IFN-gamma
structure (smiles),measurement,setting,value
COCCO[C@H]1CCN(Cc2c(C)noc2C)[C@H]1Cc1ccccc1,max activity,at 19.5 µM unless noted,-15.1% [at 10 µM]
NCCCC[C@@H]1NC(=O)[C@@H](Cc2c[nH]c3ccccc23)NC(=O)[C@H](c2ccccc2)NC(=O)[C@@H]2C[C@@H](OC(=O)NCCN)CN2C(=O)[C@H](Cc2ccccc2)NC(=O)[C@H](Cc2ccc(OCc3ccccc3)cc2)NC1=O (cyclo([Hyp]([CO-Ethylenediamine])[Phg][dW]KY(Bn)F)),max activity,at 19.5 µM unless noted,-6.82% [at 1.2 µM]
CCCCC[C@H](CC(=O)NO)C(=O)N[C@H](C(=O)N1CCC[C@H]1CO)C(C)C,max activity,at 19.5 µM unless noted,-4.64% [at 1.2 µM]
O=C(C[C@H]1CC[C@H]2[C@@H](COC[C@@H](O)CN2Cc2ccc(Oc3ccccc3)cc2)O1)N1CCN(c2ccccc2)CC1,max activity,at 19.5 µM unless noted,-8.77% [at 10 µM]
Nc1c(-c2nnc(-c3ccccc3)o2)sc2nc(-c3ccccc3)cc(-c3ccccc3)c12,max activity,at 19.5 µM unless noted,-6.07% [at 0.6 µM]
CCN(CC)CCOC(=O)C(c1ccccc1)C1CCCCC1 (configuration not stated),max activity,at 19.5 µM unless noted,16.1% [at 10 µM]
COc1ccc(Cc2nnc(NC(=O)CC(C)C)s2)cc1,max activity,at 19.5 µM unless noted,16.7% [at 10 µM]
COCC12CCCOC1CCN(S(=O)(=O)c1cn(C)cn1)C2 (configuration not stated),max activity,at 19.5 µM unless noted,-11.3% [at 2.6 µM]
CC(C)C#Cc1ccc([C@@H]2[C@@H](CO)N3C(=O)CN(S(=O)(=O)c4ccccc4)C[C@H]23)cc1,max activity,at 19.5 µM unless noted,8.39%
Cc1ccc(S(=O)(=O)N2CC[C@@H]3[C@H](CO)Nc4ccc(-c5cccc(C(=O)N(C)C)c5)cc4[C@@H]32)cc1,max activity,at 19.5 µM unless noted,15.5%
O=C(C[C@H]1CC[C@@H]2[C@H](COC[C@H](O)CN2C(=O)c2cc(Cl)cc(Cl)c2)O1)N1CCc2ccccc2C1,max activity,at 19.5 µM unless noted,6.12% [at 2.6 µM]
c1ccc(-c2ccc([C@H]3[C@H]4CNC[C@@H]3N4Cc3cc(-c4ccccc4)on3)cc2)cc1,max activity,at 19.5 µM unless noted,21.8% [at 21 µM]
Cc1ccc(S(=O)(=O)Nc2ccc3c(c2)C(=O)N([C@@H](C)CO)C[C@H](C)[C@H](CN(C)Cc2ccc(C(F)(F)F)cc2)O3)cc1,max activity,at 19.5 µM unless noted,18.3%
COc1ccc(S(=O)(=O)N(C)C[C@H]2Oc3c(NC(=O)c4nc5ccccc5s4)cccc3C(=O)N([C@@H](C)CO)C[C@H]2C)cc1,max activity,at 19.5 µM unless noted,5.87% [at 5 µM]
OC[C@@H]1[C@@H](c2ccc(-c3cccc(F)c3)cc2)[C@@H]2CN(Cc3cncnc3)CCCCN12,max activity,at 1.2 µM,-7.4%
same,max activity,at 19.5 µM,16.1%
Cc1ccc(CN2CC[C@H]3CO[C@@H](CNC(=O)C4CC4)[C@@H]3C2)cc1,max activity,at 19.5 µM unless noted,-26.4% [at 10 µM]
CC(C)CCCCC(=O)NC(CCN)C(=O)NC(C(=O)NC(CCN)C(=O)NC1CCNC(=O)C(C(C)O)NC(=O)C(CCN)NC(=O)C(CCN)NC(=O)[C@H](CC(C)C)NC(=O)[C@@H](CC(C)C)NC(=O)C(CCN)NC1=O)C(C)O (stereo partly drawn) ({Heptanoyl(6-Me)}-[ξDab][ξT][ξDab][ξDab][ξDab][dL]L[ξDab][ξDab][ξT]; lactam 4-C),max activity,at 19.5 µM unless noted,-5.41% [at 2.6 µM]
O=C(C1CCCCC1)N1[C@@H](CO)[C@@H]2c3ccccc3N(S(=O)(=O)c3ccccc3)C[C@@H]21,max activity,at 19.5 µM unless noted,7.57%
O=C(NC1CCCC1)N1[C@@H]2CNC[C@H]1C2c1ccc(-c2cccnc2)cc1 (some centres not stated),max activity,at 19.5 µM unless noted,-14.9% [at 10 µM]
CN(C)C(=O)c1cccc(-c2ccc3c(c2)[C@H]2[C@H](CCN2C(=O)Cc2ccccc2)[C@@H](CO)N3)c1,max activity,at 19.5 µM unless noted,-6.17% [at 10 µM]
CN(C)C(=O)c1cccc(-c2ccc3c(c2)[C@@H]2[C@@H](CCN2C(=O)Cc2ccccc2)[C@H](CO)N3)c1,max activity,at 19.5 µM unless noted,13.7% [at 21 µM]
O=C(Cc1cccnc1)N1CC(=O)N2[C@@H](CO)[C@H](c3ccc(C#CC4CCCCC4)cc3)[C@@H]2C1,max activity,at 19.5 µM unless noted,-4.29% [at 10 µM]
CC(C)NC(=O)N1CC(=O)N2[C@H](C1)[C@@H](c1ccc(/C=C/c3ccccc3)cc1)[C@@H]2CO,max activity,at 19.5 µM unless noted,11.9% [at 5 µM]
CN(C)C(=O)c1cc2c(nc1NCC1CC1)CCN(Cc1ccccn1)CC2,max activity,at 19.5 µM unless noted,-6.11% [at 10 µM]
CC(C)CN(C[C@@H](O)[C@H](Cc1ccccc1)NC(=O)O[C@H]1CO[C@H]2OCC[C@H]21)S(=O)(=O)c1ccc(N)cc1,max activity,at 19.5 µM unless noted,6.05% [at 1.2 µM]
O=C(C1CC1)N1C[C@@H]2N[C@H](C1)C2c1ccc(/C=C/c2ccccc2)cc1 (some centres not stated),max activity,at 19.5 µM unless noted,27.3%
COc1ccc(-c2ccc(C3[C@@H]4CN(C(=O)c5cnccn5)C[C@H]3N4)cc2)cc1 (some centres not stated),max activity,at 19.5 µM unless noted,19.9%
COc1ccccc1-c1ccc(C2[C@@H]3CN(C(=O)c4ccncc4)C[C@H]2N3)cc1 (some centres not stated),max activity,at 19.5 µM unless noted,-11% [at 5 µM]
Cc1csc([C@H]2C[C@H]3CCN(C(=O)c4cnccn4)C[C@@H]3O2)n1,max activity,at 19.5 µM unless noted,-12.1%
CC(C)CNC(=O)c1cc(-c2ccn(CC3CC3)n2)n2ccccc12,max activity,at 19.5 µM unless noted,21.6%
Cc1ccc(S(=O)(=O)N2CCC3(CC2)OC(C(=O)N(C)C)Cn2ccnc23)cc1 (configuration not stated),max activity,at 19.5 µM unless noted,-17%
O=C(NC1CCCC1)N1CC[C@H]2CN(Cc3cccc(Cl)c3)S(=O)(=O)[C@@H]2CC1,max activity,at 19.5 µM unless noted,-17.4%
CN(C)C(=O)CN1C[C@@H]2CCN(C(=O)Nc3ccccc3Cl)CC[C@H]2S1(=O)=O,max activity,at 19.5 µM unless noted,7.52% [at 2.6 µM]
CC(C)n1c(C(=O)N2CCN(c3ccncc3)CC2)cc2c1c1ccccc1n2C,max activity,at 19.5 µM unless noted,37.4%
COc1ccccc1C#Cc1ccc([C@@H]2[C@H](CO)N3CCCCN(C(=O)C4CCC4)C[C@@H]23)cc1,max activity,at 19.5 µM unless noted,17.3%
CS(=O)(=O)N1CCO[C@@H]2CN(C(=O)Cc3ccccn3)CC[C@H]2C1,max activity,at 19.5 µM unless noted,-18.9% [at 1.2 µM]
Cn1c([N+](=O)[O-])cnc1COC(N)=O,max activity,at 19.5 µM unless noted,-13.4% [at 0.6 µM]
N#C[C@H]1N[C@@H](CO)[C@@H]1c1ccc(C#CC2CCCCC2)cc1,max activity,at 19.5 µM unless noted,28% [at 21 µM]
C=CC[C@@H]1CC=C[C@@H](C)N1C(=O)CCn1c(C)cc(C)nc1=O,max activity,at 0.16 µM,10.8%
same,max activity,at 10 µM,-10.5%
Oc1[nH]c2ccccc2c1N=Nc1nc(Nc2ccccc2)nc(N2CCOCC2)n1,max activity,at 19.5 µM unless noted,-17.4% [at 5 µM]
COc1cccc(-c2ccc3c(c2)[C@H]2[C@H](CCN2S(=O)(=O)c2ccccc2F)[C@H](CO)N3)c1,max activity,at 19.5 µM unless noted,10%
O=C(c1cnccn1)N1CC(=O)N2[C@H](C1)[C@H](c1ccc(/C=C/c3ccccc3)cc1)[C@@H]2CO,max activity,at 19.5 µM unless noted,11.5% [at 0.16 µM]
O=S1(=O)c2ccccc2OCC2(CCN(Cc3ccc(F)cc3)CC2)CN1CC1CC1,max activity,at 19.5 µM unless noted,28.5%
COCC#Cc1ccc([C@H]2[C@H](CO)N3CCCCN(C(=O)NC4CCCC4)C[C@@H]23)cc1,max activity,at 19.5 µM unless noted,-13.1% [at 10 µM]
O=C(Nc1ccc2c(c1)OCO2)N1C[C@@H]2N[C@H](C1)C2c1ccc(C=Cc2ccccc2)cc1 (some centres not stated),max activity,at 19.5 µM unless noted,38% [at 10 µM]
CC(C)c1cccc(NC(=O)C[C@H]2CC[C@H]3[C@@H](COc4ccc(NS(=O)(=O)c5ccccc5Cl)cc4C(=O)N3C)O2)c1,max activity,at 19.5 µM unless noted,-22.8% [at 10 µM]
CN1C(=O)c2cc(NC(=O)c3cccc(F)c3)ccc2OC[C@@H]2O[C@H](CC(=O)NCC3CCCCC3)CC[C@@H]21,max activity,at 19.5 µM unless noted,-23.6% [at 10 µM]
COc1cccc(C(=O)Nc2ccc3c(c2)C(=O)N(C)[C@H]2CC[C@@H](CC(=O)N[C@@H](C)c4ccccc4)O[C@H]2CO3)c1,max activity,at 19.5 µM unless noted,8.03% [at 0.3 µM]
CN1C(=O)c2cc(NC(=O)c3cccc(F)c3)ccc2OC[C@H]2O[C@@H](CC(=O)NCC3CCCCC3)CC[C@@H]21,max activity,at 19.5 µM unless noted,-18% [at 2.6 µM]
CN1C(=O)c2cc(NC(=O)c3cccc(F)c3)ccc2OC[C@@H]2O[C@@H](CC(=O)NCC3CCCCC3)CC[C@@H]21,max activity,at 19.5 µM unless noted,-20.9% [at 2.6 µM]
CN1C(=O)c2cc(NC(=O)c3cccc(F)c3)ccc2OC[C@H]2O[C@@H](CC(=O)NCC3CCCCC3)CC[C@H]21,max activity,at 0.16 µM,4.44%
same,max activity,at 5 µM,-19.3%
same,max activity,at 19.5 µM,-5.09%
Cc1ccccc1S(=O)(=O)N1CCCCN2[C@H](CO)[C@H](c3ccc(C#CCN(C)C)cc3)[C@@H]2C1,max activity,at 19.5 µM unless noted,-9.35% [at 10 µM]
Cc1ccccc1-c1ccc(C2[C@@H]3CN(C(=O)C4CCOCC4)C[C@H]2N3)cc1 (some centres not stated),max activity,at 0.6 µM,-10.3%
same,max activity,at 5 µM,-5.78%
C1=C(c2ccccc2)CC(c2ccccc2)=NN=C1c1ccccc1,max activity,at 19.5 µM unless noted,-9.17% [at 10 µM]
O=S(=O)(c1ccccc1)N1CCCCN2[C@H](CO)[C@@H](c3ccc(C#CC4CCCC4)cc3)[C@@H]2C1,max activity,at 19.5 µM unless noted,39.2%
COc1cccc(S(=O)(=O)N2CCCCN3[C@H](C2)[C@@H](c2ccc(C#CCC(C)C)cc2)[C@@H]3CO)c1,max activity,at 19.5 µM unless noted,-34.5% and -29.4%
COc1cccc(S(=O)(=O)N2CCCCN3[C@H](CO)[C@H](c4ccc(C#CCC(C)C)cc4)[C@@H]3C2)c1,max activity,at 0.038 µM,-25.2%
same,max activity,at 19.5 µM,-36.4%
O=S(=O)(c1ccccc1)N1CCCCN2[C@H](C1)[C@@H](c1ccc(C#CC3CCCC3)cc1)[C@@H]2CO,max activity,at 19.5 µM unless noted,22.5%
COc1cccc(S(=O)(=O)N2CCCCN3[C@@H](CO)[C@H](c4ccc(C#CCC(C)C)cc4)[C@@H]3C2)c1,max activity,at 19.5 µM unless noted,-27.2% [at 0.3 µM]
COc1cccc(S(=O)(=O)N2CCCCN3[C@H](CO)[C@@H](c4ccc(C#CCC(C)C)cc4)[C@@H]3C2)c1,max activity,at 19.5 µM unless noted,-24.9% [at 0.038 µM]
O=S(=O)(c1ccccc1)N1CCCCN2[C@@H](CO)[C@@H](c3ccc(C#CC4CCCC4)cc3)[C@@H]2C1,max activity,at 19.5 µM unless noted,18.8% [at 10 µM]
